Experimental findings from PubChem BioAssay (NCATS) are described below.

Assay [1] concerns the target Metallo-beta-lactamase type 2 (Klebsiella pneumoniae) (UniProt C7C422). Nature of the assay: qHTS to identify inhibitors of the New Delhi Metallo-beta-lactamase (NDM): assay validation screen against the NCATS LOPAC Collection (AID 1794843).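 Further: nitrocefin turnover by NDM-1 measured as 485 nm absorbance at plateau; on the % scale 0 is the no-effect control and ±100 the full control effect.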 The method in brief: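 NDM-1 at 2 nM final in 50 mM HEPES pH 7.0, 1 uM ZnSO4, 0.01% Tween20, preincubated with LOPAC compounds pinned in DMSO; 50 uM nitrocefin (stock) added. Hydrolysis read as absorbance at 485 nm in the plateau phase.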

Assay [2] has as its target Phospholipid hydroperoxide glutathione peroxidase GPX4 (Homo sapiens) (UniProt P36969). Kind of assay: Primary qHTS Assay for Inhibitors of Recombinant Selenoprotein Glutathione Peroxidase 4 (GPX4) (AID 1845192). Further: nearly all actives have a fitted effect of over 65% in size. The settings on record: outcome: dose series up to 50 µM unless noted. A digest of the protocol:
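NADPH consumption, followed by fluorescence at 340/450 nm between 0 and 15 min, reports GPX4 activity via coupled glutathione reductase (100 nM). Enzyme 200 nM was pre-exposed to compound 30 min; 0.5 mM cumene hydroperoxide and 1 mM GSH served as substrates.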
Background: qHTS replaces the single test concentration by a dilution series.

The next assay deals with 7G8. Kind of assay: qHTS profiling for inhibitors of Plasmodium falciparum proliferation (AID 504749). Further: nearly all actives have a fitted effect of over 60% in size. Further: potency means the concentration at half of the fitted maximal effect.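 On activity, negative = inhibition: 0% = DMSO vehicle and full inhibition = artemisinin control.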 The settings on record: P. falciparum in erythrocytes, SYBR Green DNA, 72 h; series mostly up to 28.7 µM. A digest of the protocol: (§1)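 Infected RBCs, 0.3% parasitemia/2.5% Hct final; cpd 72 h, 37 C, 5% CO2; lysis buffer with saponin/triton/SYBR Green I, o/n RT dark; FI 485/535; norm. to artemisinin (0.29 uM) and DMSO.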

For the next assay, the system named is AA1029. Described as above. The following applies: P. falciparum in erythrocytes, SYBR Green DNA, 72 h; series mostly up to 28.7 µM. The method in brief:
as §1

A further assay deals with AS120. Described as above. The settings on record: P. falciparum in erythrocytes, SYBR Green DNA, 72 h; series mostly up to 28.7 µM. The method in brief:
as §1

The test system of another assay is C2A. The assay is described as above. The following applies: P. falciparum in erythrocytes, SYBR Green DNA, 72 h; series mostly up to 28.7 µM. The method in brief:
as §1

Assay [3] has as its target Glutathione peroxidase 1 (Homo sapiens) (UniProt P07203). Kind of assay: Primary qHTS Assay for Inhibitors of Recombinant Selenoprotein Glutathione Peroxidase 1 (GPX1) (AID 1845191). Further: on the % scale 0 is the no-effect control and ±100 the full control effect; nearly all actives have a fitted effect of over 65% in size. The method in brief: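 10 nM GPX1 + cpd, 30 min RT; start w/ 1 mM GSH, 0.5 mM cumene hydroperoxide, 0.5 mM NADPH, 100 nM GR, 0.01% BSA; buffer 50 mM Tris-HCl pH 7.5, 2 mM EDTA, 150 mM NaCl; Fl 340/450, 0 & 15 min.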

A short description of assay [4]: qHTS profiling for inhibitors of Plasmodium falciparum proliferation (AID 504749). Further: nearly all actives have a fitted effect of over 60% in size. Further: potency means the concentration at half of the fitted maximal effect.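 On activity, negative = inhibition: 0% = DMSO vehicle and full inhibition = artemisinin control.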 The settings on record: P. falciparum in erythrocytes, SYBR Green DNA, 72 h, at 28.7 µM (top of the series). A digest of the protocol: as §1
The test system of a further assay is 3D7. The assay is described as above. The following applies: P. falciparum in erythrocytes, SYBR Green DNA, 72 h; series mostly up to 28.7 µM. The method in brief:
as §1

In a further assay the test system is ATS189. The assay is described as above. The following applies: P. falciparum in erythrocytes, SYBR Green DNA, 72 h; series mostly up to 28.7 µM. A digest of the protocol:
as §1

In a further assay the test system is ATS95. The description is as above. The settings on record: P. falciparum in erythrocytes, SYBR Green DNA, 72 h; series mostly up to 28.7 µM. The method in brief: as §1
The subject of the next assay is CP185. Described as above. The settings on record: P. falciparum in erythrocytes, SYBR Green DNA, 72 h; series mostly up to 28.7 µM. A digest of the protocol:
as §1

A further assay relates to CP191. The assay is described as above. The settings on record: P. falciparum in erythrocytes, SYBR Green DNA, 72 h; series mostly up to 28.7 µM. The method in brief:
as §1

Another assay concerns CP192. The description is as above. The settings on record: P. falciparum in erythrocytes, SYBR Green DNA, 72 h; series mostly up to 28.7 µM. The method in brief:
as §1

The test system of a further assay is CP194. The assay is described as above. The following applies: P. falciparum in erythrocytes, SYBR Green DNA, 72 h; series mostly up to 28.7 µM. A digest of the protocol: as §1
Assay [5] is described as follows: qHTS drug screen for cell cycle checkpoint inhibitors in PARPi-resistant BRCA-mutant ovarian cancer cell lines. (AID 1963452; calls by dose curve). The following applies: PEO1/OlaR viability, CellTiter-Glo luminescence, 96 h, stronger effect = lower value. The method in brief: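 PEO1, PEO4 and PEO1/OlaR ovarian cancer cells, 600 per well, exposed 96 h at 37C to a dilution series. Viability read by CellTiter-Glo luminescence, normalized to DMSO and empty wells; activity summarized as Z-AUC.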

Results filed as inconclusive are left out. Calls of active or inactive are those of the source. Unless noted, the call rests on the fitted dose curve; in most records, active means well fitted curve in the direction sought with a large enough effect; inconclusive means small, poorly fitted or top-dose-only effect, or another doubt; inactive means no such curve, though single readings can be large; an effect the other way counts as inactive or inconclusive.

Phospholipid hydroperoxide glutathione peroxidase GPX4 (Homo sapiens), sequence (P36969 whole entry, looked up): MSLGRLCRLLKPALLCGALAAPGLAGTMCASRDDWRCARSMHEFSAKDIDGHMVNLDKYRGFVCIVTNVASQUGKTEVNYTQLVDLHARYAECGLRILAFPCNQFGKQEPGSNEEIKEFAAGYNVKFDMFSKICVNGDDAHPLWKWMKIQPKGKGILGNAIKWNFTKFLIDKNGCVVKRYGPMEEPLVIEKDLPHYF
Metallo-beta-lactamase type 2 (Klebsiella pneumoniae), sequence (C7C422 whole entry, looked up): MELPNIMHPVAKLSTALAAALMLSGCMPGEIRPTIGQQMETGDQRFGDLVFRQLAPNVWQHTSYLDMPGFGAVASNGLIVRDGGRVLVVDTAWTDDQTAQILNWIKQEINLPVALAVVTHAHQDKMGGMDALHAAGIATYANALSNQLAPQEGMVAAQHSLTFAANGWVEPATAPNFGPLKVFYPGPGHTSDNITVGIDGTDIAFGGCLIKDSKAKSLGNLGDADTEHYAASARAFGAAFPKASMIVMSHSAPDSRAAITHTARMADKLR
Glutathione peroxidase 1 (Homo sapiens), sequence (P07203 whole entry, looked up): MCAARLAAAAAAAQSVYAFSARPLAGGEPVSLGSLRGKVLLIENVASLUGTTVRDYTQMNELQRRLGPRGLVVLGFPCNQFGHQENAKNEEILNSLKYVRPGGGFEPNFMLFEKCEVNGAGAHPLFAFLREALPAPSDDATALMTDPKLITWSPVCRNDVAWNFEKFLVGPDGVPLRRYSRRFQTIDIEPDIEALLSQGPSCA

For the compound `CCOC(=O)C1=C(C)NC(C)=C(C(=O)OC)C1c1cccc([N+](=O)[O-])c1` (stereo not given), the Potency entry (in [1]; in the assay on C2A) was “inactive” in each case. Moreover, the outcome in assay [2] was inactive. For the same compound, the Potency was 10 µM (active) in the assay with 7G8, 11.2 µM (active) with AA1029 and 11.2 µM (active) with AS120.

`NC(=Nc1ccccc1)Nc1ccccc1`: the Potency result (in [3]; with 3D7; in the assay with AA1029; in the assay on AS120; in the assay with ATS189; with ATS95) was “inactive” in each case. Besides, the Potency entry in the assay on C2A, in the assay with CP185, in the assay with CP191, in the assay with CP192 and in the assay with CP194 was “inactive” throughout. Besides, in [2], the outcome was inactive. The activity, negative = inhibition is -14.1% (inactive) in [4] (parasite line A) and -13.7% (inactive) in assay [4] (parasite line B).

Regarding `CN1CCN(CC(=O)N2c3ccccc3C(=O)Nc3cccnc32)CC1`, the Potency entry (in assay [3]; in the assay on 3D7; in the assay with 7G8; in the assay on AA1029; in the assay on AS120; with ATS189) was “inactive” each time. In addition, the Potency entry in the assay with ATS95, in the assay with C2A, in the assay on CP185, with CP191, with CP192 and in the assay on CP194 was “inactive” throughout. For the same compound, the results for the activity, negative = inhibition in [4] (parasite line A) and in assay [4] (parasite line B) were -7.56% (inactive) and -8.28% (inactive), respectively.

As to `NC(=O)N1c2ccccc2C=Cc2ccccc21`, the Potency result (in assay [1]; with 3D7; in the assay on 7G8; in the assay with AA1029; with AS120; in the assay with ATS189) was “inactive” each time. Also, the Potency entry in the assay with ATS95, with C2A, in the assay with CP185, in the assay on CP191, in the assay with CP192 and in the assay on CP194 was “inactive” in each case. In addition, the outcome in assay [2] was inactive. Moreover, the activity, negative = inhibition was -22.9% (inactive) in assay [4] (parasite line A) and -3.8% (inactive) in [4] (parasite line B).

`CC(=O)[C@@]1(O)CC[C@H]2[C@@H]3CCC4=CC(=O)CC[C@]4(C)[C@H]3CC[C@@]21C`: the Potency result (in [1]; in the assay with 3D7; in the assay on 7G8; in the assay on AA1029; in the assay with AS120; in the assay on ATS189) was “inactive” in each case. The Potency entry in the assay on ATS95, in the assay on C2A, in the assay on CP185, with CP191, in the assay on CP192 and in the assay on CP194 was “inactive” throughout. Further, the result in [2] was inactive. Further, the activity, negative = inhibition in assay [4] (parasite line A) was -9.44% (inactive); in assay [4] (parasite line B) it was 1.51% (inactive).

Consider `CCOC(=O)c1cnc2c(cnn2CC)c1NN=C(C)C`, for which the Potency entry (in [1]; with 3D7; in the assay on AA1029; in the assay with AS120; with ATS189; in the assay on ATS95) was “inactive” in each case. Moreover, the Potency result in the assay on C2A, with CP185, in the assay on CP191, in the assay on CP192 and with CP194 was “inactive” throughout. For the same compound, the activity, negative = inhibition in [4] (parasite line A) is 15.4% (inactive); in assay [4] (parasite line B), -4.13% (inactive). The Potency with 7G8 is 11.2 µM (active).

On to `C#CCN(C)CCCOc1ccc(Cl)cc1Cl`, for which the Potency entry (in assay [1]; in the assay on 3D7; in the assay with AA1029; with AS120; in the assay with ATS189; in the assay on ATS95) was “inactive” throughout. For the same compound, the Potency entry in the assay with C2A, in the assay on CP185, in the assay on CP191, in the assay on CP192 and with CP194 was “inactive” throughout. Further, in assay [2], the result was inactive. For the same compound, the activity, negative = inhibition in [4] (parasite line A) was 6.5% (inactive); in [4] (parasite line B), 12.2% (inactive).

Consider `CCn1cc(C(=O)O)c(=O)c2cc3c(cc21)OCO3`, for which the Potency result (in assay [1]; in the assay with 3D7; in the assay with AA1029; in the assay with AS120; in the assay with ATS189; with ATS95) was “inactive” in each case. Moreover, the Potency entry with C2A, in the assay with CP185, in the assay with CP191, in the assay with CP192 and with CP194 was “inactive” in each case. Also, the outcome in [2] was inactive. The activity, negative = inhibition is -8.68% (inactive) in [4] (parasite line A) and -3.36% (inactive) in [4] (parasite line B).

Consider `CCCN(CCC)C(=O)C(CCC(=O)O)NC(=O)c1ccccc1` (stereo not given), for which the Potency result in assay [1] was “inactive”. Besides, the Z-AUC is 0.987 (inactive) in [5], 0.633 in assay [5] (measured here: PEO1 parental Z-AUC) and 0.925 in [5] (measured here: PEO4 Z-AUC).

`CCN(CC)CCNC(=O)c1ccc(NC(C)=O)cc1`: the Potency result (in [1]; with 3D7; in the assay on 7G8; in the assay with AA1029; in the assay on AS120; with ATS189) was “inactive” throughout. Besides, the Potency entry with ATS95, with C2A, with CP185, with CP191, in the assay with CP192 and in the assay on CP194 was “inactive” each time. Also, the result in assay [2] was inactive. The activity, negative = inhibition is 9.9% (inactive) in assay [4] (parasite line A) and 23.7% (inactive) in [4] (parasite line B).
